# Experimental data as given in the supplement of paper PMC4466140.
# Molecular target: AgAbp1
# Assay: SPOT peptide array binding signal intensity (averaged, normalized) (arbitrary units (background-subtracted, floor 0; scale differs between SH3 domains)); higher = stronger binding of the SH3 domain to the peptide
# Outline: (§1)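 Binding signal refers to normalized, background-subtracted spot intensity averaged over replicates, expressed in arbitrary units that differ between domains. GST-fused SH3 domains from four yeast species were incubated at 10 μg/ml overnight at 4°C on cellulose membranes of synthetic 15-mer peptides with cysteines replaced by serines. Bound protein was detected with anti-GST antibody, an HRP anti-mouse secondary and luminol, and quantified with Genespotter.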
row,Binder,SPOT peptide array binding signal intensity
1,RVRKTHVPASKRPSG,81.5

# Molecular target: AgBbc1
# Assay: as above
# Outline: as §1
row,Binder,SPOT peptide array binding signal intensity
1,RVRKTHVPASKRPSG,105

# Molecular target: AgBem1-D1
# Assay: as above
# Outline: as §1
row,Binder,SPOT peptide array binding signal intensity
1,RVRKTHVPASKRPSG,48.5

# Molecular target: AgBzz1-D1
# Assay: as above
# Outline: as §1
row,Binder,SPOT peptide array binding signal intensity
1,RVRKTHVPASKRPSG,2

# Molecular target: AgBzz1-D2
# Assay: as above
# Outline: as §1
row,Binder,SPOT peptide array binding signal intensity
1,RVRKTHVPASKRPSG,≤ 0

# Molecular target: AgCyk3
# Assay: as above
# Outline: as §1
row,Binder,SPOT peptide array binding signal intensity
1,RVRKTHVPASKRPSG,1

# Molecular target: AgFus1
# Assay: as above
# Outline: as §1
row,Binder,SPOT peptide array binding signal intensity
1,RVRKTHVPASKRPSG,118

# Molecular target: AgHof1
# Assay: as above
# Outline: as §1
row,Binder,SPOT peptide array binding signal intensity
1,RVRKTHVPASKRPSG,7

# Molecular target: AgHse1
# Assay: as above
# Outline: as §1
row,Binder,SPOT peptide array binding signal intensity
1,RVRKTHVPASKRPSG,210

# Molecular target: AgLsb1
# Assay: as above
# Outline: as §1
row,Binder,SPOT peptide array binding signal intensity
1,RVRKTHVPASKRPSG,0.75

# Molecular target: AgLsb4
# Assay: as above
# Outline: as §1
row,Binder,SPOT peptide array binding signal intensity
1,RVRKTHVPASKRPSG,18

# Molecular target: AgMyo5
# Assay: as above
# Outline: as §1
row,Binder,SPOT peptide array binding signal intensity
1,RVRKTHVPASKRPSG,≤ 0

# Molecular target: AgNbp2
# Assay: as above
# Outline: as §1
row,Binder,SPOT peptide array binding signal intensity
1,RVRKTHVPASKRPSG,91

# Molecular target: AgRvs167
# Assay: as above
# Outline: as §1
row,Binder,SPOT peptide array binding signal intensity
1,RVRKTHVPASKRPSG,1

# Molecular target: AgSho1
# Assay: as above
# Outline: as §1
row,Binder,SPOT peptide array binding signal intensity
1,RVRKTHVPASKRPSG,5

# Molecular target: AgSla1-D1-D2
# Assay: as above
# Outline: as §1
row,Binder,SPOT peptide array binding signal intensity
1,RVRKTHVPASKRPSG,18

# Molecular target: AgSla1-D3
# Assay: as above
# Outline: as §1
row,Binder,SPOT peptide array binding signal intensity
1,RVRKTHVPASKRPSG,1.5

# Molecular target: CaAbp1-D1
# Assay: as above
# Outline: as §1
row,Binder,SPOT peptide array binding signal intensity
1,RVRKTHVPASKRPSG,919

# Molecular target: CaAbp1-D2
# Assay: as above
# Outline: as §1
row,Binder,SPOT peptide array binding signal intensity
1,RVRKTHVPASKRPSG,520

# Molecular target: CaBbc1
# Assay: as above
# Outline: as §1
row,Binder,SPOT peptide array binding signal intensity
1,RVRKTHVPASKRPSG,188

# Molecular target: CaBem1-D1
# Assay: as above
# Outline: as §1
row,Binder,SPOT peptide array binding signal intensity
1,RVRKTHVPASKRPSG,18

# Molecular target: CaBzz1-D1
# Assay: as above
# Outline: as §1
row,Binder,SPOT peptide array binding signal intensity
1,RVRKTHVPASKRPSG,30

# Molecular target: CaBzz1-D2
# Assay: as above
# Outline: as §1
row,Binder,SPOT peptide array binding signal intensity
1,RVRKTHVPASKRPSG,48.8

# Molecular target: CaCyk3
# Assay: as above
# Outline: as §1
row,Binder,SPOT peptide array binding signal intensity
1,RVRKTHVPASKRPSG,7.5

# Molecular target: CaFus1
# Assay: as above
# Outline: as §1
row,Binder,SPOT peptide array binding signal intensity
1,RVRKTHVPASKRPSG,200

# Molecular target: CaHof1
# Assay: as above
# Outline: as §1
row,Binder,SPOT peptide array binding signal intensity
1,RVRKTHVPASKRPSG,0.5

# Molecular target: CaHse1
# Assay: as above
# Outline: as §1
row,Binder,SPOT peptide array binding signal intensity
1,RVRKTHVPASKRPSG,9.75

# Molecular target: CaLsb1
# Assay: as above
# Outline: as §1
row,Binder,SPOT peptide array binding signal intensity
1,RVRKTHVPASKRPSG,0.5

# Molecular target: CaLsb4
# Assay: as above
# Outline: as §1
row,Binder,SPOT peptide array binding signal intensity
1,RVRKTHVPASKRPSG,33

# Molecular target: CaMyo5
# Assay: as above
# Outline: as §1
row,Binder,SPOT peptide array binding signal intensity
1,RVRKTHVPASKRPSG,≤ 0
